Measured values as given in PubChem BioAssay (EPA / NIEHS).
Activity calls are given as the source filed them. How the source made its calls: active means hit-call score of the fitted dose curve at least 0.9, where 1 is the maximum; inactive means score below 0.9.

Legend:
[1] = read-out: Cyclin Dependent Kinase Inhibitor 1A (CDKN1A), CDKN1A (gene 1026); test: LTEA_HepaRG_CDKN1A: Life Technologies and Expression Analysis (LTEA) Assay for Cyclin Dependent Kinase Inhibitor 1A (CDKN1A) using HepaRG (AID 2283450); details: mRNA level, 48 h; actives raise or lower the signal
Method in brief: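 Expression quantified by Fluidigm qRT-PCR with ACTB, GAPDH and POLR2A normalization, fitted bidirectionally against 0.5% DMSO. Cells: HepaRG, plated 48 h then treated 48 h in serum-free induction medium, top concentration 100 uM with half-log dilutions.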

[2] = read-out: Cyclin D1 (CCND1), CCND1 (gene 595); test: LTEA_HepaRG_CCND1: Life Technologies and Expression Analysis (LTEA) Assay for Cyclin D1 (CCND1) using HepaRG (AID 2283451); details: mRNA level, 48 h; actives raise or lower the signal;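 on AC50: differentiated human HepaRG liver cells in serum-free induction medium; TaqMan qRT-PCR transcript level normalised to ACTB GAPDH and POLR2A housekeeping genes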
Method in brief: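 Expression of CCND1 was quantified by qRT-PCR on Fluidigm arrays using ACTB, GAPDH and POLR2A as reference genes. HepaRG cultures, plated 48 h beforehand, were dosed for 48 h at up to 100 uM (half-log, 8 points) in 0.5% DMSO.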

[3] = read-out: catalase (CAT), CAT (gene 847); test: LTEA_HepaRG_CAT: Life Technologies and Expression Analysis (LTEA) Assay for catalase (CAT) using HepaRG (AID 2283452); details: mRNA level, 48 h; actives raise or lower the signal;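 on AC50: TaqMan qRT-PCR signal normalized to ACTB GAPDH and POLR2A housekeeping genes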
Method in brief: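 Expression of CAT was quantified by TaqMan qRT-PCR with ACTB/GAPDH/POLR2A normalization after 48 h chemical exposure of HepaRG. Eight-point half-log series, top 100 uM, in 0.5% DMSO; gain or loss fitted against vehicle.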

[4] = read-out: flavin-containing dimethylaniline monooxygenases 3 (FMO3), FMO3 (gene 2328); test: LTEA_HepaRG_FMO3: Life Technologies and Expression Analysis (LTEA) Assay for flavin-containing dimethylaniline monooxygenases 3 (FMO3) using HepaRG (AID 2283453); details: mRNA level, 48 h; actives raise or lower the signal;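 on AC50: differentiated human HepaRG liver cells in serum-free induction medium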
Method in brief: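 FMO3 transcript quantified by TaqMan qRT-PCR against three housekeeping genes after 48 h chemical exposure of HepaRG cells. Eight-point half-log series, top 100 uM, 0.5% DMSO vehicle; phenobarbital 1mM induction control; up- or down-regulation fitted.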

[5] = read-out: Cytochrome P450 (CYP1A1), CYP1A1 (gene 1543); test: LTEA_HepaRG_CYP1A1: Life Technologies and Expression Analysis (LTEA) Assay for Cytochrome P450 (CYP1A1) using HepaRG (AID 2283454); details: mRNA level, 48 h; actives raise or lower the signal
Method in brief: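 CYP1A1 transcript levels measured by Fluidigm qRT-PCR against three housekeeping genes, 48 h after chemical dosing of human HepaRG cells (highest concentration 100 uM, half-log steps, 0.5% DMSO vehicle). Gain or loss of signal fitted relative to DMSO.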

[6] = read-out: CFLAR gene, CFLAR (gene 8837); test: LTEA_HepaRG_CFLAR: Life Technologies and Expression Analysis (LTEA) Assay for CFLAR gene using HepaRG (AID 2283455); details: mRNA level, 48 h; actives raise or lower the signal
Method in brief: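 Transcript level by qRT-PCR (normalized to ACTB, GAPDH and POLR2A) after 48 h chemical exposure of HepaRG cells, top concentration 100 uM with half-log steps, 0.5% DMSO vehicle, duplicates; fitted bidirectionally against DMSO baseline.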

[7] = read-out: Forkhead box O1 (FOXO1), FOXO1 (gene 2308); test: LTEA_HepaRG_FOXO1: Life Technologies and Expression Analysis (LTEA) Assay for Forkhead box O1 (FOXO1) using HepaRG (AID 2283456); details: mRNA level, 48 h; actives raise or lower the signal
Method in brief: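 FOXO1 transcript quantified by qRT-PCR after 48 h chemical exposure (top 100 uM, half-log steps, 0.5% DMSO) of HepaRG cells, housekeeping-normalized (ACTB/GAPDH/POLR2A). Changes fitted in both directions relative to vehicle.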

[8] = read-out: growth arrest and DNA damage 45 (GADD45A), GADD45A (gene 1647); test: LTEA_HepaRG_GADD45A: Life Technologies and Expression Analysis (LTEA) Assay for growth arrest and DNA damage 45 (GADD45A) using HepaRG (AID 2283458); details: mRNA level, 48 h; actives raise or lower the signal
Method in brief: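 Transcript induction or loss, quantified by TaqMan qRT-PCR against three housekeeping genes, is the read-out. HepaRG cells received chemicals for 48 h across eight half-log concentrations from 100 uM in 0.5% DMSO; gain and loss fitted relative to DMSO.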

[9] = CEETOX_H295R_TESTO: CeeTox H295R High-throughput Steroidogenesis Assay for Testosterone (TESTO) (AID 2283457); details: actives raise or lower the signal;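 on AC50: cells exposed to chemicals for 48 h before medium collection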
Method in brief: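 Testosterone secreted into the medium over 48 h by H295R cells (maximum passage 10) was quantified by LC-MS/MS after MTBE extraction. Fitted in both directions against DMSO, with concentrations diluted until MTT viability was ≥70%.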

[10] = read-out: Forkhead box O3 (FOXO3), FOXO3 (gene 2309); test: LTEA_HepaRG_FOXO3: Life Technologies and Expression Analysis (LTEA) Assay for Forkhead box O3 (FOXO3) using HepaRG (AID 2283459); details: mRNA level, 48 h; actives raise or lower the signal
Method in brief: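 FOXO3 transcript measured by qRT-PCR (normalized to ACTB, GAPDH, POLR2A) after 48 h exposure of HepaRG cells in serum-free induction medium. Duplicates, eight half-log concentrations up to 100 uM, 0.5% DMSO; gain or loss fitted against DMSO.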

Measured: AC50

ClC1=C(Cl)C2(Cl)C3C(Cl)C(Cl)CC3C1(Cl)C2(Cl)Cl (stereo unspecified)
active: [5] 33.4 µM
not listed: [9] | [10]
inactive: all other assays above

OCC1CO1 (stereo unspecified)
not listed: [9] | [10]
inactive: all other assays above

CCC(C)(C)c1ccc(O)cc1
not listed: [9] | [10]
inactive: all other assays above

O=[N+]([O-])c1ccc(Cl)c(Cl)c1
active: [5] 5.16 µM
not listed: [9] | [10]
inactive: all other assays above

c1cc2c3c(cccc3c1)CC2
active: [1] 0.387 µM | [5] 72.4 µM
not listed: [9] | [10]
inactive: all other assays above

CSC(C)(C)C=NO
not listed: [9] | [10]
inactive: all other assays above

CCCCN(CCCC)SN(C)C(=O)Oc1cccc2c1OC(C)(C)C2
active: [5] 50 µM
not listed: [9] | [10]
inactive: all other assays above

Cc1cccc(N)c1
active: [5] 50.2 µM
not listed: [9] | [10]
inactive: all other assays above

CCOS(=O)(=O)OCC
not listed: [9] | [10]
inactive: all other assays above

c1ccc(OP(Oc2ccccc2)Oc2ccccc2)cc1
active: [5] 77.3 µM
not listed: [9] | [10]
inactive: all other assays above

c1nc[nH]n1
active: [5] 0.146 µM
not listed: [9] | [10]
inactive: all other assays above

CCNc1nc(Cl)nc(NC(C)(C)C)n1
active: [5] 22.7 µM
not listed: [10]
inactive: all other assays above

Nc1ccc(Cl)cc1
active: [5] 28 µM
not listed: [9] | [10]
inactive: all other assays above

CCC1(c2ccccc2)C(=O)N=C(O)NC1=O (stereo unspecified)
active: [5] 64.3 µM
not listed: [9] | [10]
inactive: all other assays above

ClC(Cl)(Cl)c1ccccc1
not listed: [9] | [10]
inactive: all other assays above

O=[N+]([O-])c1ccccc1
active: [5] 50 µM
not listed: [9] | [10]
inactive: all other assays above

CCCN(CCC)c1c([N+](=O)[O-])cc(C(C)C)cc1[N+](=O)[O-]
active: [5] 24.5 µM | [8] 0.234 µM
not listed: [9] | [10]
inactive: all other assays above

CC(C)(C)OOC(C)(C)C
not listed: [9] | [10]
inactive: all other assays above

CCOc1ccc(C(C)(C)COCc2cccc(Oc3ccccc3)c2)cc1
active: [5] 41 µM
not listed: [9] | [10]
inactive: all other assays above

Cc1ccc([N+](=O)[O-])cc1C
active: [5] 68.1 µM
not listed: [9] | [10]
inactive: all other assays above

ClC(Cl)c1ccccc1
active: [5] 50 µM
not listed: [9] | [10]
inactive: all other assays above

c1ccc2c(c1)Nc1ccccc1S2
active: [2] 67.9 µM | [5] 86.5 µM
not listed: [9] | [10]
inactive: all other assays above

CCCCN(CCCC)N=O
not listed: [9] | [10]
inactive: all other assays above

CC(Cl)(Cl)C(=O)O
not listed: [9] | [10]
inactive: all other assays above

Nc1ccc2ccccc2c1
active: [5] 23.5 µM
not listed: [9] | [10]
inactive: all other assays above

CCCCCCCc1ccc(O)cc1
not listed: [9] | [10]
inactive: all other assays above

Cc1ccc(N)cc1N
active: [5] 21.6 µM
not listed: [9] | [10]
inactive: all other assays above

CCOC(=O)c1ccccc1C(=O)OCC
active: [5] 74 µM
not listed: [9] | [10]
inactive: all other assays above

ClC(Cl)=C(c1ccc(Cl)cc1)c1ccccc1Cl
inactive: [9]

CN(C)C(=O)Cl
active: [5] 50 µM
not listed: [7] | [9] | [10]
inactive: all other assays above

CCCCc1ccccc1
active: [5] 75.6 µM
not listed: [9]
inactive: all other assays above

Nc1cc2c3c(c1)C(c1ccccc1)=N[C@@H](NC(=O)c1cccnc1)C(=O)N3CC2
active: [5] 31.8 µM
not listed: [9] | [10]
inactive: all other assays above

CCN(CC)c1ccccc1
active: [5] 50 µM
not listed: [9] | [10]
inactive: all other assays above

O=C(O)C(Cl)Cl
not listed: [9] | [10]
inactive: all other assays above

[N-]=[N+]=[N-]
inactive: [2] | [5] | [6] | [10]
active: [1] 74.9 µM | [3] 82.9 µM | [4] 88.5 µM | [7] 76.1 µM | [8] 88.1 µM

CCOP(=S)(OCC)SCSCC
active: [5] 66.7 µM
not listed: [9] | [10]
inactive: all other assays above

O=C(O)C1C(C(=O)O)C2(Cl)C(Cl)=C(Cl)C1(Cl)C2(Cl)Cl (stereo unspecified)
not listed: [9]
inactive: all other assays above

CCOP(=S)(Oc1ccc([N+](=O)[O-])cc1)c1ccccc1 (stereo unspecified)
active: [5] 14.3 µM
not listed: [9] | [10]
inactive: all other assays above

COCCOCCO
not listed: [9] | [10]
inactive: all other assays above

CO/N=C(/C(=O)OC)c1ccccc1COc1ccccc1C
active: [9] 9.76 µM

CC(C)(C)c1ccc(O)cc1
not listed: [5] | [9] | [10]
inactive: all other assays above

CC(Cc1ccc(OCC(=O)O)cc1)NCC(O)c1csc(C(F)(F)F)n1 (stereo unspecified)
active: [5] 0.0496 µM
not listed: [9] | [10]
inactive: all other assays above

CC(=O)c1ccc(-c2ccccc2)cc1
active: [9] 19.1 µM

Cc1ccc(O)cc1C
not listed: [5] | [9] | [10]
inactive: all other assays above

Nc1ccc([N+](=O)[O-])cc1Cl
inactive: [9]

O=P1(N(CCCl)CCCl)NCCCO1 (stereo unspecified)
active: [5] 50 µM
not listed: [9] | [10]
inactive: all other assays above

N#Cc1c(-c2ccc(Cl)cc2)[nH]c(C(F)(F)F)c1Br
inactive: [9]

COP(N)(=S)OC
inactive: [9]

O=P(Oc1ccccc1)(Oc1ccccc1)Oc1ccccc1
active: [1] 77.7 µM | [5] 26 µM
not listed: [9] | [10]
inactive: all other assays above
